Results from the supplement of paper PMC4466140.

B1: unnamed (peptide)
chain: RVTRKRPREPKSTND
B2: unnamed (peptide)
chain: GRLRPKRIAPWHLIQ

Each binder was assayed against AgAbp1 (assay: SPOT peptide array binding signal intensity (averaged, normalized) (arbitrary units (background-subtracted, floor 0; scale differs between SH3 domains)); higher = stronger binding of the SH3 domain to the peptide).
In short: (§1)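 Binding signal refers to normalized, background-subtracted spot intensity averaged over replicates, expressed in arbitrary units that differ between domains. GST-fused SH3 domains from four yeast species were incubated at 10 μg/ml overnight at 4°C on cellulose membranes of synthetic 15-mer peptides with cysteines replaced by serines. Bound protein was detected with anti-GST antibody, an HRP anti-mouse secondary and luminol, and quantified with Genespotter.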
B1 was tested, and the “SPOT peptide array binding signal intensity” value was 86. For B2, the “SPOT peptide array binding signal intensity” value was 84.5.

Each binder was assayed against AgBbc1 in the same assay as above.
In short: as §1
B1 was tested, and the “SPOT peptide array binding signal intensity” value was 146. For B2, the “SPOT peptide array binding signal intensity” value was 22.8.

The binders below were run against AgBem1-D1 in the same assay as above.
In short: as §1
In the case of B1, the “SPOT peptide array binding signal intensity” value is reported as 322. For B2, the “SPOT peptide array binding signal intensity” value was 21.

The binders below were run against AgBzz1-D1 in the same assay as above.
In short: as §1
In the case of B1, the “SPOT peptide array binding signal intensity” value is reported as 18. In the case of B2, the “SPOT peptide array binding signal intensity” value is reported as 22.

Each binder was assayed against AgBzz1-D2 in the same assay as above.
In short: as §1
For B1, the “SPOT peptide array binding signal intensity” value was 31. With B2 the “SPOT peptide array binding signal intensity” value was 15.5.

The binders below were run against AgCyk3 in the same assay as above.
In short: as §1
B1 was tested, and the “SPOT peptide array binding signal intensity” value was 3. In the case of B2, the “SPOT peptide array binding signal intensity” value is reported as 4.

These binders were tested against AgFus1 in the same assay as above.
In short: as §1
In the case of B1, the “SPOT peptide array binding signal intensity” value is reported as 300. With B2 the “SPOT peptide array binding signal intensity” value was 106.

The binders below were run against AgHof1 in the same assay as above.
In short: as §1
For B1, the “SPOT peptide array binding signal intensity” value was 64.5. With B2 the “SPOT peptide array binding signal intensity” value was 15.

What follows are binders tested against AgHse1 in the same assay as above.
In short: as §1
With B1 the “SPOT peptide array binding signal intensity” value was 606. With B2 the “SPOT peptide array binding signal intensity” value was 542.

Each binder was assayed against AgLsb1 in the same assay as above.
In short: as §1
For B1, the “SPOT peptide array binding signal intensity” value was 3. In the case of B2, the “SPOT peptide array binding signal intensity” value is reported as ≤ 0.

What follows are binders tested against AgLsb4 in the same assay as above.
In short: as §1
B1 was tested, and the “SPOT peptide array binding signal intensity” value was 72. B2 was tested, and the “SPOT peptide array binding signal intensity” value was 36.

The binders below were run against AgMyo5 in the same assay as above.
In short: as §1
B1 was tested, and the “SPOT peptide array binding signal intensity” value was 2.5. With B2 the “SPOT peptide array binding signal intensity” value was 0.5.

The binders below were run against AgNbp2 in the same assay as above.
In short: as §1
In the case of B1, the “SPOT peptide array binding signal intensity” value is reported as 123. In the case of B2, the “SPOT peptide array binding signal intensity” value is reported as 590.

These binders were tested against AgRvs167 in the same assay as above.
In short: as §1
For B1, the “SPOT peptide array binding signal intensity” value was 0.667. In the case of B2, the “SPOT peptide array binding signal intensity” value is reported as 3.83.

Each binder was assayed against AgSho1 in the same assay as above.
In short: as §1
For B1, the “SPOT peptide array binding signal intensity” value was 31. In the case of B2, the “SPOT peptide array binding signal intensity” value is reported as ≤ 0.

Each binder was assayed against AgSla1-D1-D2 in the same assay as above.
In short: as §1
For B1, the “SPOT peptide array binding signal intensity” value was 178. For B2, the “SPOT peptide array binding signal intensity” value was 44.

Each binder was assayed against AgSla1-D3 in the same assay as above.
In short: as §1
With B1 the “SPOT peptide array binding signal intensity” value was 7.25. For B2, the “SPOT peptide array binding signal intensity” value was 2.5.

What follows are binders tested against CaAbp1-D1 in the same assay as above.
In short: as §1
For B1, the “SPOT peptide array binding signal intensity” value was 887. For B2, the “SPOT peptide array binding signal intensity” value was 1010.

These binders were tested against CaAbp1-D2 in the same assay as above.
In short: as §1
For B1, the “SPOT peptide array binding signal intensity” value was 550. With B2 the “SPOT peptide array binding signal intensity” value was 666.

These binders were tested against CaBbc1 in the same assay as above.
In short: as §1
In the case of B1, the “SPOT peptide array binding signal intensity” value is reported as 346. B2 was tested, and the “SPOT peptide array binding signal intensity” value was 156.

Each binder was assayed against CaBem1-D1 in the same assay as above.
In short: as §1
For B1, the “SPOT peptide array binding signal intensity” value was 40.5. For B2, the “SPOT peptide array binding signal intensity” value was 26.

The binders below were run against CaBzz1-D1 in the same assay as above.
In short: as §1
For B1, the “SPOT peptide array binding signal intensity” value was 134. For B2, the “SPOT peptide array binding signal intensity” value was 73.

These binders were tested against CaBzz1-D2 in the same assay as above.
In short: as §1
For B1, the “SPOT peptide array binding signal intensity” value was 174. For B2, the “SPOT peptide array binding signal intensity” value was 79.2.

What follows are binders tested against CaCyk3 in the same assay as above.
In short: as §1
With B1 the “SPOT peptide array binding signal intensity” value was 169. In the case of B2, the “SPOT peptide array binding signal intensity” value is reported as 112.

The binders below were run against CaFus1 in the same assay as above.
In short: as §1
For B1, the “SPOT peptide array binding signal intensity” value was 734. For B2, the “SPOT peptide array binding signal intensity” value was 178.

Each binder was assayed against CaHof1 in the same assay as above.
In short: as §1
With B1 the “SPOT peptide array binding signal intensity” value was 1. B2 was tested, and the “SPOT peptide array binding signal intensity” value was 0.75.

The binders below were run against CaHse1 in the same assay as above.
In short: as §1
With B1 the “SPOT peptide array binding signal intensity” value was 35.2. For B2, the “SPOT peptide array binding signal intensity” value was 11.8.

What follows are binders tested against CaLsb1 in the same assay as above.
In short: as §1
With B1 the “SPOT peptide array binding signal intensity” value was 1.5. For B2, the “SPOT peptide array binding signal intensity” value was ≤ 0.

Each binder was assayed against CaLsb4 in the same assay as above.
In short: as §1
In the case of B1, the “SPOT peptide array binding signal intensity” value is reported as 193. B2 was tested, and the “SPOT peptide array binding signal intensity” value was 67.

Each binder was assayed against CaMyo5 in the same assay as above.
In short: as §1
B1 was tested, and the “SPOT peptide array binding signal intensity” value was 2. B2 was tested, and the “SPOT peptide array binding signal intensity” value was 2.5.

These binders were tested against CaNbp2 in the same assay as above.
In short: as §1
With B1 the “SPOT peptide array binding signal intensity” value was 266.

The binders below were run against CaRvs167 in the same assay as above.
In short: as §1
In the case of B1, the “SPOT peptide array binding signal intensity” value is reported as 4.

Each binder was assayed against CaRvs167-3 in the same assay as above.
In short: as §1
B1 was tested, and the “SPOT peptide array binding signal intensity” value was 79.2.

What follows are binders tested against CaSho1 in the same assay as above.
In short: as §1
In the case of B1, the “SPOT peptide array binding signal intensity” value is reported as 327.

Each binder was assayed against CaSla1-D1-D2 in the same assay as above.
In short: as §1
For B1, the “SPOT peptide array binding signal intensity” value was 146.

These binders were tested against CaSla1-D3 in the same assay as above.
In short: as §1
B1 was tested, and the “SPOT peptide array binding signal intensity” value was ≤ 0.

What follows are binders tested against ScAbp1 in the same assay as above.
In short: as §1
For B1, the “SPOT peptide array binding signal intensity” value was 50.

What follows are binders tested against ScBbc1 in the same assay as above.
In short: as §1
B1 was tested, and the “SPOT peptide array binding signal intensity” value was 88.

Each binder was assayed against ScBem1-D1 in the same assay as above.
In short: as §1
B1 was tested, and the “SPOT peptide array binding signal intensity” value was 76.

The binders below were run against ScBzz1-D1 in the same assay as above.
In short: as §1
B1 was tested, and the “SPOT peptide array binding signal intensity” value was 12.

These binders were tested against ScBzz1-D2 in the same assay as above.
In short: as §1
B1 was tested, and the “SPOT peptide array binding signal intensity” value was 10.

Each binder was assayed against ScCyk3 in the same assay as above.
In short: as §1
With B1 the “SPOT peptide array binding signal intensity” value was 204.

What follows are binders tested against ScFus1 in the same assay as above.
In short: as §1
For B1, the “SPOT peptide array binding signal intensity” value was 312.

The binders below were run against ScHof1 in the same assay as above.
In short: as §1
For B1, the “SPOT peptide array binding signal intensity” value was 2.5.

These binders were tested against ScHse1 in the same assay as above.
In short: as §1
For B1, the “SPOT peptide array binding signal intensity” value was 1040.

What follows are binders tested against ScLsb1 in the same assay as above.
In short: as §1
B1 was tested, and the “SPOT peptide array binding signal intensity” value was 5.25.

These binders were tested against ScLsb2 in the same assay as above.
In short: as §1
In the case of B1, the “SPOT peptide array binding signal intensity” value is reported as 11.

The binders below were run against ScLsb3 in the same assay as above.
In short: as §1
With B1 the “SPOT peptide array binding signal intensity” value was 244.

These binders were tested against ScLsb4 in the same assay as above.
In short: as §1
B1 was tested, and the “SPOT peptide array binding signal intensity” value was 17.

What follows are binders tested against ScMyo3 in the same assay as above.
In short: as §1
In the case of B1, the “SPOT peptide array binding signal intensity” value is reported as 7.

Each binder was assayed against ScMyo5 in the same assay as above.
In short: as §1
In the case of B1, the “SPOT peptide array binding signal intensity” value is reported as 4.75.

These binders were tested against ScNbp2 in the same assay as above.
In short: as §1
With B1 the “SPOT peptide array binding signal intensity” value was 378.

Each binder was assayed against ScPex13 in the same assay as above.
In short: as §1
For B1, the “SPOT peptide array binding signal intensity” value was 1.25.

Each binder was assayed against ScRvs167 in the same assay as above.
In short: as §1
For B1, the “SPOT peptide array binding signal intensity” value was 20.3.

What follows are binders tested against ScSho1 in the same assay as above.
In short: as §1
B1 was tested, and the “SPOT peptide array binding signal intensity” value was 862.

The binders below were run against ScSla1-D1-D2 in the same assay as above.
In short: as §1
For B1, the “SPOT peptide array binding signal intensity” value was 779.

What follows are binders tested against ScSla1-D3 in the same assay as above.
In short: as §1
With B1 the “SPOT peptide array binding signal intensity” value was 15.2.

These binders were tested against SpAbp1-D1 in the same assay as above.
In short: as §1
For B1, the “SPOT peptide array binding signal intensity” value was 345.

The binders below were run against SpBbc1 in the same assay as above.
In short: as §1
B1 was tested, and the “SPOT peptide array binding signal intensity” value was 2.5.

What follows are binders tested against SpBzz1-D1 in the same assay as above.
In short: as §1
In the case of B1, the “SPOT peptide array binding signal intensity” value is reported as 184.

Each binder was assayed against SpBzz1-D2 in the same assay as above.
In short: as §1
In the case of B1, the “SPOT peptide array binding signal intensity” value is reported as ≤ 0.

The binders below were run against SpCyk3 in the same assay as above.
In short: as §1
For B1, the “SPOT peptide array binding signal intensity” value was 4.5.

These binders were tested against SpHof1 in the same assay as above.
In short: as §1
With B1 the “SPOT peptide array binding signal intensity” value was 222.

What follows are binders tested against SpHof1-2 in the same assay as above.
In short: as §1
For B1, the “SPOT peptide array binding signal intensity” value was 5.5.

Each binder was assayed against SpHof1-3 in the same assay as above.
In short: as §1
B1 was tested, and the “SPOT peptide array binding signal intensity” value was 316.

The binders below were run against SpHse1 in the same assay as above.
In short: as §1
B1 was tested, and the “SPOT peptide array binding signal intensity” value was 298.

These binders were tested against SpLsb1 in the same assay as above.
In short: as §1
In the case of B1, the “SPOT peptide array binding signal intensity” value is reported as 11.5.

Each binder was assayed against SpLsb4 in the same assay as above.
In short: as §1
For B1, the “SPOT peptide array binding signal intensity” value was 292.

The binders below were run against SpMyo1 in the same assay as above.
In short: as §1
With B1 the “SPOT peptide array binding signal intensity” value was 3.

What follows are binders tested against SpNbp2 in the same assay as above.
In short: as §1
For B1, the “SPOT peptide array binding signal intensity” value was 1040.

These binders were tested against SpPex13 in the same assay as above.
In short: as §1
B1 was tested, and the “SPOT peptide array binding signal intensity” value was 13.

The binders below were run against SpRvs167 in the same assay as above.
In short: as §1
B1 was tested, and the “SPOT peptide array binding signal intensity” value was 7.33.

These binders were tested against SpSla1-D1-D2 in the same assay as above.
In short: as §1
B1 was tested, and the “SPOT peptide array binding signal intensity” value was 1.

The binders below were run against SpSla1-D3 in the same assay as above.
In short: as §1
For B1, the “SPOT peptide array binding signal intensity” value was 5.
